Among all 5,500 compounds or so, about 2,000 (36%) were called active. Roughly 18% stayed inconclusive and do not appear here. No stated cut-off is given here; in the data, active means normalized growth mostly below about 0.91 (no sharp cut-off); inconclusive means no clear call, values can overlap the other calls; inactive means mostly above about 0.92. Some of the results follow.
Assay: chemical genetic growth profiling, strain panel (AID 1159580);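 further: tested at 20 µM; growth read once vehicle control cultures reached saturation at 30 °C; 1 = growth at the plate median or of vehicle wells; lower values mean less growth of the strain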
Settings: growth OD

Measured: normalized growth

Cc1cc(O)cc(O)c1C(=O)O
inactive: S. cerevisiae deletion strains, locus YJR066W, strain TOR1, hits give low values 1.01 | S. cerevisiae deletion strains, locus YJR075W, strain HOC1, hits give low values 1.01 | S. cerevisiae deletion strains, locus YKL009W, strain mrt4, hits give low values 0.964 | S. cerevisiae deletion strains, locus YKL068W, hits give low values 0.992 | S. cerevisiae deletion strains, locus YKL085W, strain MDH1 (second series), hits give low values 1 | S. cerevisiae deletion strains, locus YKL085W, strain MDH1, hits give low values 1 | S. cerevisiae deletion strains, locus YKL160W, strain elf1, hits give low values 0.994 | S. cerevisiae deletion strains, locus YKL190W, strain CNB1, hits give low values 0.978 | S. cerevisiae deletion strains, locus YKR001C, strain vps1, hits give low values 1.01 | S. cerevisiae deletion strains, locus YKR026C, strain gcn3, hits give low values 1.02 | S. cerevisiae deletion strains, locus YKR091W, strain srl3, hits give low values 1.01 | S. cerevisiae deletion strains, locus YLL001W, strain dnm1, hits give low values 0.992 | S. cerevisiae deletion strains, locus YLL026W, hits give low values 1.02 | S. cerevisiae deletion strains, locus YLL041C, strain sdh2, hits give low values 1.03 | S. cerevisiae deletion strains, locus YLR027C, strain aat2, hits give low values 1.03 | S. cerevisiae deletion strains, locus YLR039C, strain RIC1, hits give low values 1.19 | S. cerevisiae deletion strains, locus YLR058C, strain SHM2, hits give low values 1.02 | S. cerevisiae deletion strains, locus YLR102C, strain apc9, hits give low values 1.01 | S. cerevisiae deletion strains, locus YLR113W, strain HOG1, hits give low values 1.09 | S. cerevisiae deletion strains, locus YLR221C, strain rsa3, hits give low values 1.04 | S. cerevisiae deletion strains, locus YLR258W, strain gsy2, hits give low values 1.04 | S. cerevisiae deletion strains, locus YLR262C, strain YPT6 (second series), hits give low values 1.04 | S. cerevisiae deletion strains, locus YLR268W, strain sec22, hits give low values 1.04 | S. cerevisiae deletion strains, locus YLR320W, strain mms22, hits give low values 1.03 | S. cerevisiae deletion strains, locus YLR330W, strain CHS5, hits give low values 1.01 | S. cerevisiae deletion strains, locus YLR342W, strain FKS1 (second series), hits give low values 1.02 | S. cerevisiae deletion strains, locus YLR342W, strain FKS1, hits give low values 1.03 | S. cerevisiae deletion strains, locus YLR357W, strain rsc2, hits give low values 1.01 | S. cerevisiae deletion strains, locus YLR370C, strain arc18, hits give low values 1.01 | S. cerevisiae deletion strains, locus YLR371W, strain rom2, hits give low values 0.987 | S. cerevisiae deletion strains, locus YLR384C, strain iki3, hits give low values 1.03 | S. cerevisiae deletion strains, locus YLR418C, strain cdc73, hits give low values 1.02 | S. cerevisiae deletion strains, locus YML016C, strain PPZ1, hits give low values 1.01 | S. cerevisiae deletion strains, locus YML032C, strain rad52, hits give low values 0.99 | S. cerevisiae deletion strains, locus YML120C, strain ndi1, hits give low values 1.01 | S. cerevisiae deletion strains, locus YML124C, strain tub3, hits give low values 0.989 | S. cerevisiae deletion strains, locus YMR058W, strain fet3, hits give low values 1.03 | S. cerevisiae deletion strains, locus YMR078C, strain ctf18, hits give low values 1 | S. cerevisiae deletion strains, locus YMR125W, strain sto1, hits give low values 1 | S. cerevisiae deletion strains, locus YMR129W, hits give low values 1 | S. cerevisiae deletion strains, locus YMR205C, strain PFK2, hits give low values 1 | S. cerevisiae deletion strains, locus YMR223W, strain ubp8, hits give low values 0.978 | S. cerevisiae deletion strains, locus YMR231W, strain pep5, hits give low values 1.01 | S. cerevisiae deletion strains, locus YMR307W, strain GAS1, hits give low values 1.19 | S. cerevisiae deletion strains, locus YNL067W, strain RPL9B, hits give low values 0.991 | S. cerevisiae deletion strains, locus YNL071W, strain lat1, hits give low values 1.01 | S. cerevisiae deletion strains, locus YNL153C, strain GIM3, hits give low values 0.998 | S. cerevisiae deletion strains, locus YNL183C, strain NPR1, hits give low values 1.01 | S. cerevisiae deletion strains, locus YNL209W, strain ssb2, hits give low values 1 | S. cerevisiae deletion strains, locus YNL233W, strain BNI4, hits give low values 1.04 | S. cerevisiae deletion strains, locus YNL248C, strain rpa49, hits give low values 1.03 | S. cerevisiae deletion strains, locus YNL250W, strain rad50, hits give low values 0.905 | S. cerevisiae deletion strains, locus YNL271C, strain bni1, hits give low values 0.98 | S. cerevisiae deletion strains, locus YNL298W, strain CLA4, hits give low values 1.01 | S. cerevisiae deletion strains, locus YNL307C, strain MCK1, hits give low values 1 | S. cerevisiae deletion strains, locus YNL322C, strain KRE1 (second series), hits give low values 1 | S. cerevisiae deletion strains, locus YNR049C, strain mso1, hits give low values 1.02 | S. cerevisiae deletion strains, locus YNR052C, strain pop2, hits give low values 1 | S. cerevisiae deletion strains, locus YOL012C, strain htz1 0.732 | S. cerevisiae deletion strains, locus YOL147C, strain pex11, hits give low values 0.988 | S. cerevisiae deletion strains, locus YOR001W, strain rrp6, hits give low values 1.02 | S. cerevisiae deletion strains, locus YOR061W, strain CKA2, hits give low values 1.02 | S. cerevisiae deletion strains, locus YOR069W, strain VPS5, hits give low values 1.01 | S. cerevisiae deletion strains, locus YOR070C, strain gyp1, hits give low values 1.02 | S. cerevisiae deletion strains, locus YOR080W, strain dia2, hits give low values 1.02 | S. cerevisiae deletion strains, locus YOR083W, strain WHI5, hits give low values 0.989 | S. cerevisiae deletion strains, locus YOR106W, strain vam3, hits give low values 0.98 | S. cerevisiae deletion strains, locus YOR136W, strain idh2, hits give low values 0.991 | S. cerevisiae deletion strains, locus YOR144C, strain elg1, hits give low values 0.996 | S. cerevisiae deletion strains, locus YOR184W, strain ser1, hits give low values 1.09 | S. cerevisiae deletion strains, locus YOR231W, strain MKK1, hits give low values 1.11 | S. cerevisiae deletion strains, locus YOR265W, strain rbl2, hits give low values 1.01 | S. cerevisiae deletion strains, locus YOR270C, strain vph1, hits give low values 1.07 | S. cerevisiae deletion strains, locus YOR290C, strain snf2, hits give low values 1 | S. cerevisiae deletion strains, locus YOR316C, strain cot1, hits give low values 0.977 | S. cerevisiae deletion strains, locus YPL051W, strain arl3, hits give low values 0.986 | S. cerevisiae deletion strains, locus YPL055C, strain LGE1, hits give low values 1.09 | S. cerevisiae deletion strains, locus YPL078C, strain atp4, hits give low values 0.997 | S. cerevisiae deletion strains, locus YPL106C, strain sse1, hits give low values 0.986 | S. cerevisiae deletion strains, locus YPL240C, strain hsp82, hits give low values 1.01 | S. cerevisiae deletion strains, locus YPL241C, strain CIN2, hits give low values 0.999 | S. cerevisiae deletion strains, locus YPL256C, strain CLN2, hits give low values 1.09 | S. cerevisiae deletion strains, locus YPR119W, strain clb2, hits give low values 0.981 | S. cerevisiae deletion strains, locus YPR141C, strain kar3, hits give low values 0.973 | S. cerevisiae deletion strains, locus YPR163C, strain tif3, hits give low values 1 | S. cerevisiae deletion strains, locus YPR167C, strain met16, hits give low values 0.996 | S. cerevisiae deletion strains, strain wtn01, hits give low values 1.02 | S. cerevisiae strains, strain wild type, hits give low values 1.03
